This note sets out measurements from PubChem BioAssay (NCI).

About 83,000 compounds went through this panel and 20% of them were active in at least one assay; those are over-represented in the sample as a whole.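 Each cell line was grown in a 96-well plate and treated with one concentration of compound for 48 hours. Values below 10 were considered active.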 Values without a mark were called inactive. Activity calls are given as the source filed them.

The subject of this assay is UO-31 renal. Kind of assay: NCI-60 one-dose screen, 48 h (100 = growth as untreated, 0 = no growth, -100 = all killed). The settings on record: 10 µM unless noted. The procedure:
Growth inhibition of the UO-31 human tumor cell line is measured as a screen for anti-cancer activity. Cells are grown in 96 well plates and exposed to the test compound for 48 hours. Compounds are tested at a single concentration, which is 10^-5 M for most compounds. The reported endpoint is percent growth (GI% or GIPRCNT), where numbers from 0 - 100% represent growth inhibition, and numbers from -100% - 0 represent cell death. For example, a value of 40 represents 60% growth inhibition. A value of 0 means no net growth occurred over the course of the experiment. A value of -40 indicates 40% of cells at the beginning of the experiment died by the end of the experiment. A value of -100 means all cells are dead at the end of the experiment.
NCI-60 Human Tumor Cell Lines Screen was performed using the standard one-dose NCI protocol, which is described in more detail at https://dtp.cancer.gov/discovery_development/nci-60/default.htm.
Compounds with GIPRCNT values below 10 were considered active. Activity score was based on GIPRCNT using the following formula: […]
Score is 0 for GIPRCNT values of 100 or above, 50 for GIPRCNT values of 0, and 100 for GIPRCNT values of -100.
Take `COc1cc(C(=O)N/N=C/c2cc3cc(OCc4ccccc4)ccc3nc2OC)cc(OC)c1OC`: the growth was 81%.

In the case of `CCOC(=O)c1c(C)oc2ncnc(N3CCN(C(=O)COc4ccc(C(C)(C)C)cc4)CC3)c12`, the growth is 48%.

As to `Cc1cc(=O)[nH]c(=O)n1Cc1cn(-c2c3ccccc3nc3ccccc23)nn1`, the growth is 82.6%.

With `O=C(O)C(c1ccccc1)N1C(=O)CSC1=S` (stereo not given), the growth is 94.3%.

Turning to `COc1ccc(-c2nc(NCCO)[nH]c(=O)c2C#N)cc1`, the growth was 90.5%.

Take `C=CCNc1ccc2c3c(cccc13)C(=O)N(N1C(=O)c3cccc4cccc(c34)C1=O)C2=O`: the growth is 81.1%.

In the case of `CCN1C(=O)N(CC)C2Nn3c(s/c(=C4\C(=O)N(CC(C)C)c5ccccc54)c3=O)=NC21` (stereo not given), the growth is 49.8%.

Take `Cc1cccc2c3c(sc12)C(c1ccc(Cl)cc1)C(C#N)=C(N)O3` (stereo not given): the growth is 39%.

Turning to `O=C(Nc1ccc(Cl)cc1F)c1ccccc1O`, the growth is 9.45% (active).

`O=C(/C=C/c1cccc2ccccc12)c1ccc(NC(=O)c2ccccc2CN2C(=O)c3ccccc3C2=O)cc1`: the growth is 50.7%.

Turning to `Cc1nc2ccccc2c(/C=C/c2ccc(Cl)cc2)c1C(=O)/C=C/c1ccc(C(F)(F)F)cc1`, the growth is -100% (active).

As for `COc1ccc(-c2nc(NN)c3c(C)nn(-c4ccc(F)cc4)c3n2)cc1`, the growth is 51.2%.

Consider `N#Cc1c(-c2ccc(Cl)cc2)nc(NCCO)[nH]c1=O`, for which the growth was 74.5%.

For `Cc1ccc2c(-c3cc(-c4ccccc4)nc(N)c3C#N)cc(=O)oc2c1`, the growth is 86.3%.

As to `O=C(S)CNC(=O)c1ccccc1`, the growth was 76.5%.

On to `COc1cc2cc(Oc3ccc(NC(=O)Nc4ccc(Cl)c(Cl)c4)cc3)c(C)nc2cc1OCCN1CCOCC1`, for which the growth was 83.9%.

As to `CCOC(=O)c1cn2ncnc(Oc3ccc(NC(=O)NCCN(C)C)c(Cl)c3)c2c1C`, the growth is 62.1%.

As to `Cc1nc2ccccc2n1-c1ncnc2c1CC(C)c1ccccc1N2C` (stereo not given), the growth is 71.3%.

Take `CN1CCN(Cc2ccc(NC(=O)c3cncc(C#Cc4cnccc4C#N)c3)cc2C(F)(F)F)CC1`: the growth was 43.5%.

In the case of `CCOC(=O)CC1C(COC(=O)NC)OC(n2cnc3c(NC(=O)Nc4ccccc4)ncnc32)C1O[Si](C)(C)C(C)(C)C` (stereo not given), the growth is 41.9%.

Regarding `COc1ccc(C2NC(=O)C(C#N)c3c2sc2c(F)cccc32)c(OC)c1` (stereo not given), the growth is 34%.

Turning to `COc1cc(OCc2cccc(-c3ccc(C(O)c4nccs4)cc3)c2C)cc(OC)c1CNCCNC(C)=O` (stereo not given), the growth is 89%.

For the molecule `CCN(CC)c1ccc(C2=NN(C(C)=O)C(c3cc(OC)c(OC)c(OC)c3)C2)cc1` (stereo not given), the growth is -19% (active).

`O=C(/C=C/c1sc(Cl)nc1Cl)c1ccc(F)cc1`: the growth was 85.4%.

Turning to `N#Cc1ccc(NC(=O)c2sc3nc4c(cc3c2N)C(=O)CCC4)cc1`, the growth is 104%.

On to `COc1ccccc1/C=C1\Oc2cc(OCCN3CCC(Cc4ccccc4)CC3)ccc2C1=O`, for which the growth was 65.5%.

As to `CCOC(=O)c1[nH]c(C)c(C(=O)OCc2ccccc2C#N)c1C`, the growth is 88.3%.

With `O=[N+]([O-])c1ccc(Oc2nc(Nc3ccc(O[C@H]4CO[C@H]5[C@@H]4OC[C@@H]5O)c(Cl)c3)ncc2F)c(Cl)c1`, the growth was -9.77% (active).

With `N#Cc1c(-c2ccccc2)nc(SCC(=O)Nc2nc(-c3ccc(Cl)cc3)cs2)[nH]c1=O`, the growth is 83.2%.

Regarding `O=C(N/N=C/c1ccc(Cl)cc1)c1ccc(C(F)(F)F)nc1Nc1cccc(C(F)(F)F)c1`, the growth is 10%.

`N#C/C(=C\c1ccc(F)cc1)n1nc2cccc(F)c2n1`: the growth is 41%.

As for `CCC(C)(c1cc(C(C)(C)C)c(O)c(C(C)(C)C)c1)c1cc(C(C)(C)C)c(O)c(C(C)(C)C)c1`, the growth was 92.2%.

With `N#Cc1c(-c2ccc(Cl)cc2)nc2c(c(-c3ccccc3)nn2-c2ccccc2)c1-c1ccc(O)cc1`, the growth is 30.5%.

For the molecule `COc1ccc2nc(NCCCNCCO)c3sc4ccc(F)cc4c(=O)c3c2c1`, the growth is 38.4%.

Take `CCOc1cccc(NC2=C(Br)C(=O)C(C)=C(C)C2=O)c1`: the growth is 71.7%.

Regarding `O=C(CSc1nccc(Nc2ccc(S(=O)(=O)Nc3nccs3)cc2)n1)c1ccc(C(F)(F)F)cc1`, the growth is 69.2%.

As for `Cc1c(C(=O)NCCCc2ccccc2)sc2ncc(-c3ccc(Br)cc3)n12`, the growth is 92%.

Turning to `CCCCNC(=O)Oc1ccc(/C(=C(\C)c2ccc(Cl)cc2)c2ccc(OCCN(CC)CC)cc2)cc1`, the growth was 47.8%.

In the case of `CCOC(=O)c1sc2ncc(-c3ccc(OC)cc3)n2c1C`, the growth was 79.3%.

For the molecule `O=C(O)CCC/C=C\C[C@H]1C=CC(=O)/C1=C/C[C@@H](O)CCc1cccc(C(F)(F)F)c1`, the growth was -88.4% (active).
